# In PubChem BioAssay (EPA / NIEHS):
# Results filed as inconclusive are left out. Active and inactive are the calls of the source. Rule for the calls: active = hit-call score of the fitted dose curve at least 0.9, where 1 is the maximum; inconclusive = response in the unintended direction; inactive = score below 0.9.
# Read-out: Cytochrome P450 3A4 (Homo sapiens) (UniProt P08684)
# Test: CLD_CYP3A4_6hr: CellzDirect (CLD) Gene Expression Assay for xenobiotic metabolism (CYP3A4) at 6 hours (AID 2283680)
# Method: CLD_6hr is a cell-based, multiplexed-readout assay that uses hepatocyte, a human liver primary cell, with measurements taken at 6 hours after chemical dosing in a 96-well plate.CLD_CYP3A4_6hr is one of 16 assay component(s) measured or calculated from the CLD_6hr assay. It is designed to make measurements of mRNA induction, a form of inducible reporter, as detected with chemiluminescence signals by Quantitative Nuclease Protection Assay (qNPA) technology.Data from the assay component CLD_CYP3A4_6hr was analyzed at the endpoint, CLD_CYP3A4_6hr, in the positive analysis fitting direction relative to DMSO as the negative control and baseline of activity. Using a type of inducible reporter, gain-of-signal activity can be used to understand changes in the reporter gene as they relate to the gene CYP3A4. Furthermore, this assay endpoint can be referred to as a primary readout. To generalize the intended target to other relatable targets, this assay endpoint is annotated to the cyp intended target family, where subfamily is xenobiotic metabolism.
# Human hepatocyte cultures were treated daily for two consecutive days with fresh dosing solutions containing appropriate concentrations of the 320 ToxCast chemicals (chemical identities were blinded to CellzDirect and other ToxCast collaborators), vehicle control (0.2% DMSO), and positive control inducers as summarized in Table 1. Due to the large number of treatment groups and chemicals examined, the ToxCast chemicals were divided into two groups (spanning two independent cultures of hepatocytes from separate donor preparations (Hu778: ToxCast plates 1 and 2; Hu776: ToxCast plates 3 and 4). Each preparation of human hepatocyte cultures was treated with respective vehicle control, medium only control, set of six positive controls/reference chemicals for the five hepatic receptor pathways, and a subset of eight of the ToxCast chemicals (indoxacarb, pyrithiobac-sodium, norflurazon, cyhalofop-butyl, methomyl, thiram, acetochlor, and propiconazole). These replicate data, coupled with internal replicates designed within the blinded ToxCast chemical library, provided additional data to evaluate interindividual differences between hepatocyte preparations and their potential impact on chemical profiles.Cell morphology and integrity were evaluated using phase-contrast microscopy as an indicator of hepatocyte cell health (Tyson & Green, 1987). Cultures for each treatment group (i.e., media, vehicle [0.2% DMSO], positive control inducers [multiple concentrations], and the ToxCast chemicals [multiple concentrations]) were observed and cell morphology was assessed relative to vehicle control cultures at each harvest time point (0, 6, 24, or 48 h). […] Images were evaluated at the conclusion of the study to assess changes in cell integrity and account for the effects of chemical exposure on uncharacteristic changes in concentration-dependent gene expression profiles. The results from these determinations of apparent cytotoxicity were annotated (yes/no) alongside the corresponding qNPA data for reference.At the conclusion of each treatment period, hepatocyte cultures (96-well) were washed with 1 volume of HBSS, lysed by addition of 25 ul ArrayPlate lysis buffer (HTG, Tucson, AZ), and 70 ul/well of Denaturation Oil, denatured by incubation at 95C for 10 min, and frozen at approximately -70C until analysis by nuclease protection assay (qNPA) (Roberts et al., 2007). For qNPA analysis, cell lysates were thawed at 50C for approximately 30 min, qNPA probes were added, and samples were incubated at 95C for 10 min to begin the detection process by denaturing the target RNA, dissociating the duplexes and secondary structure hybridization. At the conclusion of the hybridization period, S1 nuclease reagent was added to each sample to digest all nonprotected nucleotides at 50C for 60-90 min. […]
# Sequence of Cytochrome P450 3A4 (Homo sapiens) (P08684 whole entry, looked up): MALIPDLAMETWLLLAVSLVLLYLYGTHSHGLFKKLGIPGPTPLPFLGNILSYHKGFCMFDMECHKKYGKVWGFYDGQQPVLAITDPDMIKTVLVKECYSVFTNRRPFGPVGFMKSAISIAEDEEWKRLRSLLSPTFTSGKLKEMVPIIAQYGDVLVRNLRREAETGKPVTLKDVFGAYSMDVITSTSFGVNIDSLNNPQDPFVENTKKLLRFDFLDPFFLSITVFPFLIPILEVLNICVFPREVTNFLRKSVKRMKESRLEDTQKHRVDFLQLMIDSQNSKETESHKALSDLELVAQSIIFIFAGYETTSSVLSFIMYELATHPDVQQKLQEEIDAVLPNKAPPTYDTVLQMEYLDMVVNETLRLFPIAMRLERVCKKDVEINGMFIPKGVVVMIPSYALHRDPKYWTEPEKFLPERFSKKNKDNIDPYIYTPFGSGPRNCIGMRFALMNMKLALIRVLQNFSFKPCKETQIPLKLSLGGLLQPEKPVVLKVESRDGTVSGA
Compound,outcome,AC50
Oc1ccc(C(c2ccc(O)cc2)C(Cl)(Cl)Cl)cc1,inactive,
CCCCCOC(=O)COc1cc(N2C(=O)C3=C(CCCC3)C2=O)c(F)cc1Cl,,3.78 µM (active)
COC(=O)c1ccc(I)cc1S(=O)(=O)NC(=O)Nc1nc(C)nc(OC)n1,,0.348 µM (active)
CC(C)(c1ccc(O)cc1)c1ccc(O)cc1,inactive,
CCNc1nc(N)nc(Cl)n1,inactive,
CCCCCCC(C)OC(=O)COc1nc(F)c(Cl)c(N)c1Cl (stereo unspecified),inactive,
CSC(=O)c1cccc2nnsc12,inactive,
CCOC(=O)NCCOc1ccc(Oc2ccccc2)cc1,inactive,
CCCCC(CC)COC(=O)c1ccccc1C(=O)O (stereo unspecified),inactive,
Cc1nn(C)c(Oc2ccccc2)c1C=NOCc1ccc(C(=O)OC(C)(C)C)cc1,inactive,
COC(=O)c1c(Cl)nn(C)c1S(=O)(=O)NC(=O)Nc1nc(OC)cc(OC)n1,inactive,
c1ccc(Nc2ccccc2)cc1,inactive,
CCCOC(=O)NCCCN(C)C,inactive,
O=C(O)C1(C(=O)Nc2ccc(Cl)cc2Cl)CC1,inactive,
CCCCC(CC)CN1C(=O)C2C3C=CC(C3)C2C1=O (stereo unspecified),inactive,
CCOC(=O)C(C)Oc1ccc(Oc2cnc3cc(Cl)ccc3n2)cc1 (stereo unspecified),inactive,

Compound,outcome,AC50
CCCN(CCC)c1c([N+](=O)[O-])cc(C(F)(F)F)c(N)c1[N+](=O)[O-],inactive,
COc1c(Cl)ccc(Cl)c1C(=O)O,inactive,
CCOC(=O)COc1cc(-n2ncc(C(F)(F)F)c(C)c2=O)c(F)cc1Cl,,4.73 µM (active)
CC(C)(C)[C@@H](O)[C@@H](Cc1ccc(Cl)cc1)n1cncn1,inactive,
CCCN(CCC)C(=O)SCC,inactive,
CCCCOC(=O)C(C)Oc1ccc(Oc2ccc(C(F)(F)F)cn2)cc1 (stereo unspecified),inactive,
COC(=O)CSc1cc(N=c2sc(=O)n3n2CCCC3)c(F)cc1Cl,,1.3 µM (active)
COC(=O)c1cccc(C)c1S(=O)(=O)NC(=O)Nc1nc(OCC(F)(F)F)nc(N(C)C)n1,inactive,
CCCCOC(=O)[C@@H](C)Oc1ccc(Oc2ccc(C(F)(F)F)cn2)cc1,inactive,
COc1nc(C)nc(NC(=O)NS(=O)(=O)c2ccccc2OCCCl)n1,inactive,
COCCO,inactive,
CCN(Cc1c(F)cccc1Cl)c1c([N+](=O)[O-])cc(C(F)(F)F)cc1[N+](=O)[O-],,1.9 µM (active)
CC1(C)C(C=C(Cl)Cl)C1C(=O)OCc1cccc(Oc2ccccc2)c1 (stereo unspecified),inactive,
S=C(S)NCCNC(=S)S.[Mn+2].[S-]C([S-])=NCCN=C([S-])[S-].[Zn+2],,3.97 µM (active)
CN(C)C(=O)Nc1ccc(Cl)c(Cl)c1,inactive,
